Experimental data as given in PubChem BioAssay (EPA / NIEHS).
Calls of active or inactive are those of the source. Rule for the calls: active = hit-call score of the fitted dose curve at least 0.9, where 1 is the maximum; inconclusive = response in the unintended direction; inactive = score below 0.9.

Assay: Tanguay_ZF_120hpf_ActivityScore_legacy: (Legacy) Oregon State University Tanguay Lab 120 Hour Post-fertilization zebrafish Assay Score for Activity (AID 2283742)
Protocol: Tanguay_ZF_120hpf_legacy is a whole embryo, multiplexed endpoint assay using zebrafish larvae exposed for 120 hours post fertilization on a 96-well plate.Tanguay_ZF_120hpf_ActivityScore_legacy is one of one assay component(s) measured or calculated from the Tanguay_ZF_120hpf_legacy assay. It is designed to make measurements of developmental malformations and mortality as detected with brightfield microscopy and combines scoring from 18 other assay components measuring more specific morphologies.Data from the assay component Tanguay_ZF_120hpf_ActivityScore_legacy was analyzed into 1 assay endpoints. This assay endpoint, Tanguay_ZF_120hpf_ActivityScore_legacy, was analyzed in the positive analysis fitting direction relative to DMSO as the negative control and baseline of activity. Using a type of morphology reporter, gain-of-signal activity can be used to understand changes in developmentals as they relate to the whole embryo. To generalize the intended target to other relatable targets, this assay endpoint is annotated to the zebrafish development intended target family, where the subfamily is embryonic morphogenesis and mortality.
Zebrafish husbandry: Tropical 5D wild-type adult zebrafish were housed in at an approximate density of 1000 per 100 gallon tank at the Sinnhuber Aquatic Research Laboratory, Oregon State University, Corvallis, OR. Each tank was kept at standard laboratory conditions of 28C on a 14-h light/10-h dark photoperiod in fish water consisting of reverse osmosis water supplemented with a commercially available salt (Instant Ocean). Spawning funnels were placed into the tanks the night prior, and embryos were collected and staged. To increase bioavailability, the chorion was enzymatically removed using pronase (63.6mg/ml, >/= 3.5U/mg, Sigma-Aldrich: P5147) at 4 hours post fertilization (hpf) using a custom automated dechorionator.Chemical exposures: Six hpf dechorionated embryos were placed 1 embryo per well in a 96-well plate prefilled with 90 ul of EM using automated embryo placement systems (AEPS). Ten microliters of each row of dilution plate 2 was added to 2 exposure plates. The final DMSO concentration used was 0.64% (vol/vol). Thirty-two embryos were also exposed to 5uM trimethyltin chloride (positive control). Plates were sealed to prevent evaporation and foil covered to reduce light exposure and kept in a 28C incubator. Embryos were statically exposed until 120 hpf. At 24 hpf, embryos were assessed for photomotor response using a custom photomotor response analysis tool (PRAT) and for developmental toxicity endpoints (MO24: mortality at 24 hpf, DP: developmental progression, SM: spontaneous movement, and NC: notochord distortion). At 120 hpf, locomotor activity was measured using Viewpoint Zebralab and assessed for 18 endpoints. Zebrafish acquisition and analysis program (ZAAP), a custom program designed to inventory, acquire, and manage zebrafish data, was used to collect developmental endpoints as either present or absent (i.e., binary responses were recorded). If mortality occurred for an embryo (at either 24 or 120 hpf), the non-mortality endpoints were not measured.

Row | SMILES | outcome | AC50
1 | Oc1ccccc1 | inactive | –
2 | NC(=O)c1nc(-c2cccc(-c3cc(F)ccc3OCC(F)(F)C(F)(F)F)c2)n[nH]1 | – | 30.9 µM (active)
3 | Oc1ccc2ccccc2c1 | – | 36.6 µM (active)
4 | CC1=CC(=O)/C(=C(/C)O)C(=O)O1 | inactive | –
5 | CC(C)(c1cc(Br)c(O)c(Br)c1)c1cc(Br)c(O)c(Br)c1 | – | 1.99 µM (active)
6 | CC(=O)N1CCN(c2ccc(OC[C@H]3CO[C@](Cn4ccnc4)(c4ccc(Cl)cc4Cl)O3)cc2)CC1 | inactive | –
7 | Cc1ncc(CO)c(CO)c1O | inactive | –
8 | O=C1CCC(C2CCCCC2)CC1 | inactive | –
9 | CCCCCCCCN(C)CCCCCCCC | inactive | –
10 | c1ccc(C[n+]2cccc3ccccc32)cc1 | inactive | –
11 | CC[C@H](NC(=O)c1cc(F)ccc1NS(=O)(=O)c1cccc2cccnc12)c1ccccc1 | inactive | –
12 | COc1ccc2cc(S(=O)(=O)N[C@H](CC(=O)N[C@H](Cc3ccc(CN4[C@H](C)CCC[C@@H]4C)cc3)C(=O)N(C)C(C)C)c3ccc4c(c3)OCO4)ccc2c1 | inactive | –
13 | Cc1occc1C(=O)Nc1ccc(C(=O)N2CCC(F)(F)/C(=C\C(=O)N3CCC(N4CCCCC4)CC3)c3ccccc32)cc1 | inactive | –
14 | CCN(Cc1cccnc1)C(=O)c1cccc(Cl)c1[C@]1(C)C(=O)N(Cc2ccc(OC)cc2OC)c2ccc(Cl)cc21 | – | 32.5 µM (active)
15 | Clc1cc(Cl)c2c(c1)N=C1CCCCCN1C2 | – | 18 µM (active)
16 | O=C1O[C@H]([C@@H](O)CO)C(O)=C1O | inactive | –
17 | CCCOC(=O)c1cc(O)c(O)c(O)c1 | inactive | –
18 | CC(C)(C)c1csc(-c2cc3cc(OCc4ccccc4CC(=O)O)ccc3o2)n1 | – | 27.1 µM (active)
19 | O=C(OCCCCCCOC(=O)c1ccccc1)c1ccccc1 | inactive | –
20 | CCCCCCCCCCCCO | inactive | –

Row | SMILES | outcome | AC50
21 | CN1C(=O)CC[C@H]1c1cccnc1 | inactive | –
22 | COCC(C)OCC(C)OCC(C)O (stereo not given) | inactive | –
23 | O=C=NCCCCCCN=C=O | inactive | –
24 | Cc1cn([C@H]2C[C@H](N=[N+]=[N-])[C@@H](CO)O2)c(=O)[nH]c1=O | inactive | –
25 | c1ccc2n[nH]nc2c1 | inactive | –
26 | CN(C)C(=O)C1(N2CCCCC2)CCN(CC[C@@]2(c3ccc(Cl)c(Cl)c3)CN(C(=O)c3ccccc3)CCO2)CC1 | – | 16.2 µM (active)
27 | O=c1c(-c2ccc(O)cc2)coc2cc(O)cc(O)c12 | – | 20 µM (active)
28 | CCN(Cc1cccc(S(=O)(=O)O)c1)c1ccc(C(=C2C=CC(=[N+](CC)Cc3cccc(S(=O)(=O)O)c3)C=C2)c2ccccc2S(=O)(=O)[O-])cc1 | inactive | –
29 | CC(C)(O)c1ccc(CNC(=O)c2cccnc2Oc2ccc3nonc3c2)cc1 | inactive | –
30 | CCO[Si](CCCNC(N)=O)(OCC)OCC | inactive | –
31 | OCCO | inactive | –
32 | Cc1cc(F)ccc1-c1cc(N2CC[C@@H](O)[C@H]2CO)ncc1N(C)C(=O)C(C)(C)c1cc(C(F)(F)F)cc(C(F)(F)F)c1 | inactive | –
33 | CO[C@H]1/C=C/O[C@@]2(C)Oc3c(C)c(O)c4c(O)c(c(/C=N/N5CCN(C)CC5)c(O)c4c3C2=O)NC(=O)/C(C)=C\C=C\[C@H](C)[C@H](O)[C@@H](C)[C@@H](O)[C@@H](C)[C@H](OC(C)=O)[C@@H]1C | inactive | –
34 | CN(C)c1ccc(C(=C2C=CC(=[N+](C)C)C=C2)c2ccc(N(C)C)cc2)cc1 | – | 1.66 µM (active)
35 | COc1cccc([C@H](O)C2CCN(CCc3ccc(F)cc3)CC2)c1OC | inactive | –
36 | CCCCCCCCCC(=O)O | inactive | –
37 | CC/C(=C(/CC)c1ccc(O)cc1)c1ccc(O)cc1 | – | 28.5 µM (active)
38 | CC(O)CC(C)(C)O (stereo not given) | inactive | –
39 | CN(C[C@@H](CC[N+]12CCC(C3CCCCC3)(CC1)CC2)c1ccc(Cl)c(Cl)c1)C(=O)c1cc(C(F)(F)F)cc(C(F)(F)F)c1 | – | 46.9 µM (active)
40 | CC1(C)NC(=O)N(c2ccc([N+](=O)[O-])c(C(F)(F)F)c2)C1=O | inactive | –
